The values below come from PubChem BioAssay (Tox21).

Results filed as inconclusive are left out. Active and inactive are the calls of the source. Calls follow the shape of the dose curve; as a rule, active = well fitted cell-killing curve with a large enough effect in the repeat runs; inconclusive = weak or mixed curves, or effect the other way; inactive = flat fitted curve, though single readings scatter.
% is scaled to controls: 0 for no effect and ±100 for the full control effect; potency is read from the fitted curve at half-maximal effect.

The assay can be described thus: qHTS RealTime-Glo MT Cell Viability Assay in HEK293 cells - 32 hour (AID 1224868). Also: nearly all actives have a fitted effect of over 50% in size. As to activity change, negative = cytotoxic: top concentration of the series differs between compounds. The note with it: RealTime-Glo luminescence; series mostly up to 76.8 µM; activity change, negative = cytotoxic: at the top concentration. The text has this: National Center for Advancing Translational Sciences [NCATS]
NIH Chemical Genomics Center [NCGC]
U.S. Environmental Protection Agency [EPA]
National Institutes of Environmental Health Sciences [NIEHS]
National Toxicology Program [NTP]
U.S. Food and Drug Administration [FDA]
Measure of cell viability is critical in the cell-base assay. Analysis of cell viability is necessary for the characterization of cell responses to cytotoxic drugs and environmental stress. A RealTime-Glo MT Cell Viability Assay to monitor cell viability in real time of continues cell culture during 40 hours of compound treatment was used to screen Tox21 10K library compounds in Hek293 cells. The RealTime-Glo MT Cell Viability Assay is a nonlytic, homogeneous, bioluminescent method to measure cell viability in real time using a simple, plate-based method. The assay involves adding NanoLuc luciferase and a cell-permeant prosubstrate to cells in culture. Viable cells reduce the proprietary prosubstrate to generate a substrate for NanoLuc luciferase. This substrate diffuses from cells into the surrounding culture medium, where it is rapidly used by the NanoLuc Enzyme to produce a luminescent signal. The signal correlates with the number of viable cells, making the assay well suited for cytotoxicity studies.
Tox21 Assay Protocol Summary:
The mixture of Hek293 cell suspension and reagents were dispensed at 600cells/6 ul/well in 1536-well tissue culture treated black solid bottom plates using a Multidrop dispenser. After the assay plates were incubated at a 37 C/5% CO2 incubator for 5 hours, 23 nL of compounds dissolved in DMSO, positive and negative controls was transferred to the assay plate by a pintool work station. The plates were incubated at 37 C for 40 hours. The luminescence intensity were measured at 0h, 8h, 16h, 24h, 32h and 40h time points using ViewLux plate reader during compound treatment.
Background: Quantitative high-throughput screening tests each substance at several concentrations.
`COc1cc(C[C@@H](C)N)c(OC)cc1C`: the “activity change, negative = cytotoxic” value is -12% (inactive).

As for `CCC1(c2ccccc2)C(=O)NC(=O)NC1=O`, the “activity change, negative = cytotoxic” value was 3.22% (inactive).

In the case of `CCN(Cc1ccc(Cl)nc1)/C(=C/[N+](=O)[O-])NC`, the “activity change, negative = cytotoxic” value was -1.15% [at 35.3 µM] (inactive).

As to `NC1=NC(=O)C(c2ccccc2)O1` (stereo not given), the “activity change, negative = cytotoxic” value is 3.14% [at 35.3 µM] (inactive).

`COC(C)(C)C`: the “activity change, negative = cytotoxic” value was 8.15% (inactive).

`CCS(=O)(=O)C(C)(C)S(=O)(=O)CC`: the “activity change, negative = cytotoxic” value was 3.06% [at 35.3 µM] (inactive).

`CCC(C)(C)c1cc(-n2nc3ccccc3n2)c(O)c(C(C)(C)CC)c1`: the Potency is 22.2 µM (active).

For the compound `CCCCOC(=O)[C@@H](C)Oc1ccc(Oc2ccc(C#N)cc2F)cc1`, the Potency was 21.7 µM (active).

For `CCOP(=S)(OCC)SCSc1ccc(Cl)cc1`, the “activity change, negative = cytotoxic” value was -0.693% (inactive).

`CN(N=O)C(N)=O`: the “activity change, negative = cytotoxic” value was 10.4% (inactive).

With `BrCCCCCCBr`, the “activity change, negative = cytotoxic” value is 2.29% (inactive).

Consider `CC(C)CC#N`, for which the “activity change, negative = cytotoxic” value is 2.35% (inactive).

`Nc1cc2c3c(c1)C(c1ccccc1)=N[C@@H](NC(=O)c1cccnc1)C(=O)N3CC2`: the “activity change, negative = cytotoxic” value is -2.97% (inactive).

Regarding `COc1cccc2c1cc([N+](=O)[O-])c1c(C(=O)O)cc3c(c12)OCO3`, the Potency is 2.45 µM (active).

For the compound `CNC(=O)Oc1cccc(C(C)C)c1`, the “activity change, negative = cytotoxic” value is -4.05% (inactive).

On to `COc1cc(OC)nc(Oc2cccc(Oc3nc(OC)cc(OC)n3)c2C(=O)O)n1`, for which the “activity change, negative = cytotoxic” value was -5.47% (inactive).

With `O=C(Nc1ccccc1)c1ccccc1I`, the “activity change, negative = cytotoxic” value is -19.5% (inactive).

On to `COC(=O)c1ccccc1S(=O)(=O)NC(=O)N(C)c1nc(C)nc(OC)n1`, for which the “activity change, negative = cytotoxic” value is 8.56% (inactive).

Regarding `Clc1ccccc1N1CCNCC1`, the “activity change, negative = cytotoxic” value is -1.09% [at 35.3 µM] (inactive).

As to `CC1=C(C(=O)Nc2ccccc2)S(=O)(=O)CCO1`, the Potency is 48.9 µM (active).

On to `O=C(Cc1ccccc1)OCc1ccccc1`, for which the “activity change, negative = cytotoxic” value was -16.1% (inactive).

`CN1C[C@@H](NS(=O)(=O)N(C)C)C[C@@H]2c3cccc4c3c(cn4C)C[C@H]21`: the “activity change, negative = cytotoxic” value was -18.7% [at 35.3 µM] (inactive).

In the case of `COC(=O)C(c1ccccc1)C1CCCCN1` (stereo not given), the “activity change, negative = cytotoxic” value was 2.45% (inactive).

On to `O=C(Oc1ccc(Br)cc1)N1CCN2CCC1CC2`, for which the “activity change, negative = cytotoxic” value was 2.37% (inactive).

As for `CC1(C)CON(Cc2ccccc2Cl)C1=O`, the “activity change, negative = cytotoxic” value was -0.647% (inactive).

With `CC(CCc1ccccc1)NC(C)C(O)c1ccc(O)cc1` (stereo not given), the “activity change, negative = cytotoxic” value was -22.8% [at 35.3 µM] (inactive).

Turning to `O=C(N[C@H]1CN2CCC1CC2)c1cc2ccoc2cn1`, the “activity change, negative = cytotoxic” value is 6.42% (inactive).

For `CCC(=O)C(CCN(C)C)(c1ccccc1)c1ccccc1`, the “activity change, negative = cytotoxic” value is -19.5% [at 35.3 µM] (inactive).

For `CCOC(=O)/C=C(C)/C=C/C[C@@H](C)CCCC(C)C`, the “activity change, negative = cytotoxic” value is 11% (inactive).

As to `CCOP(=S)(OCC)Oc1nc(Cl)n(C(C)C)n1`, the “activity change, negative = cytotoxic” value is 27.2% (inactive).

As to `C=C(C)[C@@H]1CC=C(C=O)CC1`, the “activity change, negative = cytotoxic” value is -3.37% (inactive).

On to `CN1CCN(C(=O)O[C@H]2c3nccnc3C(=O)N2c2ccc(Cl)cn2)CC1`, for which the “activity change, negative = cytotoxic” value was 0.0029% [at 35.3 µM] (inactive).

Take `O=[N+]([O-])c1cccc2cccnc12`: the “activity change, negative = cytotoxic” value was -6.95% (inactive).

In the case of `CCOc1nc(C(Cl)(Cl)Cl)ns1`, the “activity change, negative = cytotoxic” value is 0.234% (inactive).

Take `NC(=O)O`: the “activity change, negative = cytotoxic” value was 3.4% (inactive).

On to `CCCCP(CCCC)CCCC`, for which the “activity change, negative = cytotoxic” value is -5.4% (inactive).

On to `OCCSCSCCO`, for which the “activity change, negative = cytotoxic” value was 0.658% (inactive).

For `ClC(Cl)Br`, the “activity change, negative = cytotoxic” value was 14.8% (inactive).

With `OC(c1ccccc1)(c1ccccc1)C1CCNCC1`, the “activity change, negative = cytotoxic” value was -11.1% [at 35.3 µM] (inactive).

For the compound `N#CCBr`, the “activity change, negative = cytotoxic” value was 8.38% (inactive).
